High-throughput results deposited in PubChem by National Center for Advancing Translational Sciences (NCATS).
Only some compounds are listed: those with a hit (about 11% of all), similar ones and a draw of the others.
L3MBTL1 block = qHTS Assay for the Inhibitors of L3MBTL1; Lethal(3)malignant brain tumor-like protein 1 (Homo sapiens), Q9Y468; AlphaScreen L3MBTL1–H3K9me1 peptide binding; Potency, µM (top dose mostly 57.1 µM), for inactives: at the highest dose activity, negative = inhibition, most hits filed as inhibitors; hit rate 0.66% among 230,000; AID 485360, 2010; further: potency means the concentration at half of the fitted maximal effect; on the % scale 0 is the no-effect control and ±100 the full control effect; nearly all actives have a fitted effect of over 60% in size
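Read-out is AlphaScreen signal from streptavidin donor and nickel chelate acceptor beads (10 ug/mL final each) bridging L3MBTL1 (50 nM) and biotinylated K9-monomethylated H3(1-15) peptide (75 nM), after 30 min compound exposure at room temperature.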
BAZ2B inh = qHTS Assay for Inhibitors of BAZ2B. Bromodomain adjacent to zinc finger domain protein 2B (Homo sapiens), Q9UIF8. AlphaScreen BAZ2B-H3K14Ac peptide displacement. Potency, µM (doses to about 114 µM), for the others: top-dose activity change, negative = inhibition, usual class: inhibitors. hit rate 4.4% among 360,000. AID 504333, 2011; further: potency means the concentration at half of the fitted maximal effect; on the % scale 0 is the no-effect control and ±100 the full control effect; nearly all actives have a fitted effect of over 60% in size
Target sequence (Q9UIF8 whole entry, looked up, the tested form may be a part): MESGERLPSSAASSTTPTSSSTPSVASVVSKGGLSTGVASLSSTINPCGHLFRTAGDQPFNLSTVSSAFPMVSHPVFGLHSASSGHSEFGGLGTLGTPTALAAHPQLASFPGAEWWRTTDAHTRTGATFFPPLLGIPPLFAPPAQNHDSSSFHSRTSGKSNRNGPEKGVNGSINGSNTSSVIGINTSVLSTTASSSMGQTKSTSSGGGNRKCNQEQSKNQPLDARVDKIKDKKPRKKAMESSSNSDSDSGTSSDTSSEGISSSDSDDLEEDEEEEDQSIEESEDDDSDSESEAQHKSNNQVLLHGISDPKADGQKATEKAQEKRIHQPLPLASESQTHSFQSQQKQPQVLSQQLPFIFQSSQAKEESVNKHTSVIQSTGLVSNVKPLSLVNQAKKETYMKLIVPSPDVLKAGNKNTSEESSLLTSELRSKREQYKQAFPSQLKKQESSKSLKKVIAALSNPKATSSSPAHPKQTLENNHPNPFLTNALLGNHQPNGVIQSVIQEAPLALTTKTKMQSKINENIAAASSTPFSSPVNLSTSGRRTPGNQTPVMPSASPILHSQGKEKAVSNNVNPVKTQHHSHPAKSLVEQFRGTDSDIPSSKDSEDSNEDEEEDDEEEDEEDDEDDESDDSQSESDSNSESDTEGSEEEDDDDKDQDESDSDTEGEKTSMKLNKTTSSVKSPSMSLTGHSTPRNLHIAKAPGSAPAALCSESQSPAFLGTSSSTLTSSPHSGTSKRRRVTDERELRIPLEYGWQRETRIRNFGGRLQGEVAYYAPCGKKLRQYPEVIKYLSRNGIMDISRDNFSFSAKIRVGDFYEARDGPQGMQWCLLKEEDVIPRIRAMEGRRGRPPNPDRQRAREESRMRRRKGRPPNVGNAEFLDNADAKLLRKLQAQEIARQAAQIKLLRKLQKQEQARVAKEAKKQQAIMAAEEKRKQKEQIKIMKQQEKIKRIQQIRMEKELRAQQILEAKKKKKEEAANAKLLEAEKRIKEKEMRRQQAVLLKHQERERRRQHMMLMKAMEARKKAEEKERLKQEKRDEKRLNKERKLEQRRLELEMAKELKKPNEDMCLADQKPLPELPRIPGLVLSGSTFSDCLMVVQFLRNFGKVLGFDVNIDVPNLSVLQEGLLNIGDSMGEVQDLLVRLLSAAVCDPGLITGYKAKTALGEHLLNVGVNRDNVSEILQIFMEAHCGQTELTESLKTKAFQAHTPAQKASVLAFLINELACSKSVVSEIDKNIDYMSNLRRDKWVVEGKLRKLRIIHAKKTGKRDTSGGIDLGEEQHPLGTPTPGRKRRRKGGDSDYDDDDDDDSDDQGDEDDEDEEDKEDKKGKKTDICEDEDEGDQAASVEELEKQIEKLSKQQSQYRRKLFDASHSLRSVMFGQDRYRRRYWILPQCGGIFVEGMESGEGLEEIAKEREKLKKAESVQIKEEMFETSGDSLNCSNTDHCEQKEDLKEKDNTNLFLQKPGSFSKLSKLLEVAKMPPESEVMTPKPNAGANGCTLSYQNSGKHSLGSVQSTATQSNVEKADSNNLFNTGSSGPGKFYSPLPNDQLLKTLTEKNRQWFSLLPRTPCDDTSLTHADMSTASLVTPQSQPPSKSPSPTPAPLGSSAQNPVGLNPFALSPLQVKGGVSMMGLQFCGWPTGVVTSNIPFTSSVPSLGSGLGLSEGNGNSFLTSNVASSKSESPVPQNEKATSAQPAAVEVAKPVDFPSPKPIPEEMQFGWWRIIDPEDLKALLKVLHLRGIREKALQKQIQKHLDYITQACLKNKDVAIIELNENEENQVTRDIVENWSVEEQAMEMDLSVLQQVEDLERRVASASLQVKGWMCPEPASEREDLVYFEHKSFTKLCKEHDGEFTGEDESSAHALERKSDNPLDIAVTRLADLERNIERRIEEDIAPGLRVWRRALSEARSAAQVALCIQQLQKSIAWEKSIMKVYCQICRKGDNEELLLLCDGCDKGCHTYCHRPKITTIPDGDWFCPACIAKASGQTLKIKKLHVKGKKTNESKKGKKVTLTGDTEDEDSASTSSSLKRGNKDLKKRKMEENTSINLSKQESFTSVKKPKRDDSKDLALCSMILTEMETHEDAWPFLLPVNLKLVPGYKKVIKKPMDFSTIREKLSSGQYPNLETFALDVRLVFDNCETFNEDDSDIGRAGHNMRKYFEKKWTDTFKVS
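BAZ2B 50 nM plus b-H3(5-23)K14Ac 50 nM, PBS pH 7.4/0.01% Tween-20, 30 min RT; compound added (max 110 uM), 30 min RT; streptavidin donor/Ni-chelate acceptor beads 10 ug/mL final, 20 min dark; AlphaScreen read.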
HP1b chromo inh = HTS for Inhibitors of HP1-beta Chromodomain Interactions with Methylated Histone Tails; Chromobox protein homolog 1 (Homo sapiens), P83916; AlphaScreen HP1-beta / biotin-H3K9me3 peptide binding; Potency, µM (doses to about 114 µM), inactives show at the highest dose activity change, negative = inhibition, most hits filed as inhibitors; hit rate 0.56% among 390,000; AID 540317, 2011; further: potency means the concentration at half of the fitted maximal effect; nearly all actives have a fitted effect of over 70% in size
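Compound inhibition of the preformed complex between 50 nM HP1-beta and 50 nM biotinylated H3K9me3 peptide was read by AlphaScreen. Buffer was PBS pH 7.4 with 0.01% Tween-20. Incubations ran 30 min at room temperature, with 10 ug/mL donor/acceptor beads.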
JMJD2A Tudor inh = qHTS Assay for Inhibitors of JMJD2A-Tudor Domain | Lysine-specific demethylase 4A (Homo sapiens), O75164 | AlphaScreen JMJD2A-Tudor / H3K4me3 peptide binding | Potency, µM (highest dose often 114 µM), for the others: top-dose activity change, negative = inhibition, usual class: inhibitors | hit rate 4.4% among 390,000; further: potency means the concentration at half of the fitted maximal effect; on the % scale 0 is the no-effect control and ±100 the full control effect; nearly all actives have a fitted effect of over 50% in size
PI5P4Ka inh = qHTS for Inhibitors of phosphatidylinositol 5-phosphate 4-kinase (PI5P4K); Phosphatidylinositol 5-phosphate 4-kinase type-2 alpha (Homo sapiens), P48426; PI5P4Kalpha enzyme, ADP-Glo luminescence, 60 min; active compounds read low; max response, %; hit rate 1.2% among 330,000; AID 652105, 2013; active means max response of -50% or lower; inconclusive means between -30% and -50%; inactive means -30% or higher; further: value at the top dose of about 77 µM; on the % scale 0 is the no-effect control and ±100 the full control effect
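Controls without substrate or without enzyme flank wells where PI5P4Kalpha converts substrate using 5 microM ATP (final). Incubation lasts 60 minutes at room temperature; ADP formed is read by ADP-Glo luminescence.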
G9a inh = qHTS Assay for Inhibitors of Histone Lysine Methyltransferase G9a | Histone-lysine N-methyltransferase EHMT2 (Homo sapiens), Q96KQ7 | AID 504332, 2011 | hit rate 8.8% among 350,000 | Potency, µM (doses to about 102 µM), without a hit: at the highest dose activity, negative = inhibition, hits mostly inhibitors | G9a H3K9 monomethylation, AlphaScreen, 2 h; further: potency means the concentration at half of the fitted maximal effect; on the % scale 0 is the no-effect control and ±100 the full control effect; nearly all actives have a fitted effect of over 75% in size
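Using a bead-based AlphaScreen, monomethylated H3K9 product from 2 h room-temperature reactions (G9a 20 nM, peptide 500 nM, SAM 20 uM) was detected with 0.5 ug/mL rabbit anti-H3K9me1 antibody.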
Starred values were filed as active, the others as inactive; u = inconclusive; x = no result given; [ ] = another dose, or the depositor's remark. Unless noted, the call rests on the fitted dose curve; in most records, active means well fitted inhibition curve with a large enough effect; inconclusive means small, poorly fitted or top-dose-only effect; inactive means no such curve, though single readings can be large or run the other way.

SMILES | L3MBTL1 block | BAZ2B inh | HP1b chromo inh | JMJD2A Tudor inh | PI5P4Ka inh | G9a inh
COc1ccc(C)cc1NC(=O)c1cnc2n(c1=O)CCS2 | 36% | 2% | 1% | -3% | x | -13%[59 µM]
NS(=O)(=O)c1ccc(CCNCc2ccccc2OCc2ccc(F)cc2)cc1 | x | -13% | 0% | -8% | -2 | 16%
CC1=CC(=O)C=C(C)C1=NOc1ccccc1[N+](=O)[O-] | 7% | 1% | 5% | -28% | -20 | 25µM*
O=C(Nc1cccc(N2C(=O)C=CC2=O)c1)c1cccs1 | 28µM* | u | x | x | x | u
O=[N+]([O-])c1ccccc1N=Nc1ccc(O)cc1 | x | x | u | 50µM* | 5 | x
CCc1ccccc1NC(=O)CSc1nc(-c2ccccc2)nn1C(=O)c1cccc([N+](=O)[O-])c1 | 5% | 8%[57.1 µM] | x | x | x | 9%[59 µM]
CCc1nc2nc(C)cc(Nc3ccc(OC)cc3OC)n2n1 | x | 1% | 18% | -1% | x | -4%[59 µM]
Oc1c(CN2CCOCC2)cc(COCc2ccccc2)c2cccnc12 | u | 11µM* | 6% | 25µM* | 0 | u
O=S(=O)(c1ccsc1)N1CCN(c2nc(-c3cccs3)nc3ccccc23)CC1 | x | x | x | -14% | x | x
Fc1ccc(C2c3cccn3CCN2C(=S)Nc2cccc(Br)c2)cc1 (centres undefined) | x | -33% | 5% | -20% | 13 | 71µM*
Cc1cccc(Nc2cc(C)nc3ccccc23)c1 | -5% | -6% | 40% | -10% | 0 | x
Cc1ccc(C)c(N2CCN(C(=O)c3cc4c(=O)n(Cc5ccco5)ccc4nc3C)CC2)c1 | x | u | -13% | u | x | -36%[59 µM]
S=c1[nH]nc(Cc2sc(-c3ccccc3)nc2-c2ccccc2)o1 | x | u | 2% | -32% | -5 | 28µM*
CCOC(=O)c1ccc(NC(=O)c2csc3c2CCCC3)cc1 | x | 1% | 26% | 14% | x | 1%[59 µM]
C[C@H]1NC(=O)NC1=O | x | x | x | x | x | 21%[21.5 µM]
COC(=O)c1ccc(C(=O)OC)c(NC(=O)c2c(-c3ccccc3)noc2C)c1 | x | -6% | 21% | -9% | x | -35%[59 µM]
CCN(Cc1ccncc1)C(=O)c1cc(COc2ccc(F)cc2F)on1 | x | -19% | 56% | -15% | -3 | 40µM*
COc1ccc(C=O)cc1COc1ccc(NC(C)=O)cc1 | x | x | x | -23% | x | x
O=C(CCN1CCCCC1)c1ccc2c(c1)OCCO2 | -1% | 6% | 3% | -15% | x | 8.9µM*
CN(C)c1ccc(CN(CC2CCCO2)C(=O)COc2ccc(Cl)cc2)cc1 (centres undefined) | x | 32µM* | u | 45µM* | x | 14µM*
O=C(Nc1ccc([N+](=O)[O-])cc1Cl)c1cc(Cl)cc(Cl)c1O | x | x | -28% | 45µM* | x | x
CCOC(=O)CNC(=O)C(=O)c1c(O)[nH]c2ccccc12 | -4% | -4% | 6% | 50µM* | 1 | -6%[12.7 µM]
Cc1ccc(S(=O)(=O)/N=C2\C=C(Nc3cccc(C(=O)O)c3)C(=O)c3ccccc32)cc1 | x | 13µM* | u | 45µM* | -12 | 10µM*
CCOC(=O)C(NC(=O)N(C)C)(Nc1sc(C)c(CC)c1C#N)C(F)(F)F (centres undefined) | -5% | -3% | -9% | -28% | -21 | 8.9µM*
